Eight compounds from PubChem BioAssay (Tox21) can be followed below.

Activity calls are given as the source filed them. Unless noted, calls follow the shape of the dose curve; as a rule, active = well fitted curve in the direction sought with a large enough effect in the repeat runs; inconclusive = weak or mixed curves; inactive = no such curve, though single readings can be large; an effect the other way counts as inactive or inconclusive.

Assay [1] in a line: qHTS assay to identify small molecule antagonists of the thyroid receptor (TR) signaling pathway (AID 743065). Also: nearly all actives have a fitted effect of over 55% in size. Also: potency is read from the fitted curve at half-maximal effect. An outline of the steps: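 Antagonism measured as loss of luciferase signal in GH3 cells stably carrying a TRE-luciferase reporter, co-treated with compound and T3 (1 nM final) for 23.5 h at 37 C. Viability was read in the same well by CellTiter-Fluor.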
Background: Quantitative high-throughput screening tests each substance at several concentrations.

The subject of assay [2] is thyroid hormone receptor (rat, GH3 cells). Briefly: qHTS assay to identify small molecule agonists of the thyroid receptor (TR) signaling pathway (AID 743066; calls by dose curve).
Assay [3] in a line: qHTS assay to identify small molecule antagonists of the estrogen receptor alpha (ER-alpha) signaling pathway - cell viability counter screen (AID 743074; calls by dose curve;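 also: HEK293 cells carrying ER-alpha-UAS-bla reporter stimulated with 17beta-estradiol; nearly all actives have a fitted effect of over 45% in size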).
Assay [4] has as its target Estrogen receptor (Homo sapiens) (UniProt P03372). As to the kind of experiment: qHTS assay to identify small molecule agonists of the estrogen receptor alpha (ER-alpha) signaling pathway (AID 743075; calls by dose curve;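 also: HEK293 GripTite cells with ER-alpha and UAS-driven beta-lactamase reporter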; also: potency is read from the fitted curve at half-maximal effect).
For assay [5] the target is unchanged. As to the kind of experiment: qHTS assay to identify small molecule agonists of the estrogen receptor alpha (ER-alpha) signaling pathway using the BG1 cell line (AID 743079). Also: nearly all actives have a fitted effect of over 20% in size. Also: potency is read from the fitted curve at half-maximal effect.
The nature of assay [6]: qHTS assay to identify small molecule antagonists of the estrogen receptor alpha (ER-alpha) signaling pathway using the BG1 cell line (AID 743080; calls by dose curve; also: series mostly up to about 70 µM; nearly all actives have a fitted effect of over 25% in size). An outline of the steps: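 Antagonist mode: compounds in DMSO were pinned onto BG1-Luc-4E2 cells alongside 17beta-estradiol agonist, incubated 21.5 h, and ERE-driven luciferase measured with ONE-Glo. Cytotoxicity was multiplexed using CellTiter-Fluor fluorescence.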

A short description of assay [7]: qHTS assay to identify small molecule antagonists of the estrogen receptor alpha (ER-alpha) signaling pathway using the BG1 cell line - cell viability counter screen (AID 743081).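 Also: compound given together with 17beta-estradiol as the ER stimulus; series mostly up to about 70 µM; nearly all actives have a fitted effect of over 45% in size.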
Another assay addresses Aromatase (Homo sapiens) (UniProt P11511). As to the kind of experiment: qHTS assay to identify aromatase inhibitors (AID 743083). Also: series mostly up to about 70 µM; nearly all actives have a fitted effect of over 55% in size.
The nature of assay [8]: qHTS assay to identify aromatase inhibitors - cell viability counter screen (AID 743084).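 Also: cells stimulated with testosterone during compound exposure; nearly all actives have a fitted effect of over 55% in size.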
Assay [9] concerns the target Aryl hydrocarbon receptor (Homo sapiens) (UniProt P35869). Briefly: qHTS assay to identify small molecule that activate the aryl hydrocarbon receptor (AhR) signaling pathway (AID 743085).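 Also: HG2L7.5c1 human HepG2 liver cells with stably integrated DRE-driven firefly reporter; series mostly up to about 70 µM; nearly all actives have a fitted effect of over 15% in size.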 An outline of the steps: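 AhR agonist activity is inferred from enhanced light output of a DRE-controlled firefly luciferase reporter in HepG2 cells, measured with ONE-Glo following 24 h treatment at 37C.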

Assay [10] is described as follows: qHTS assay to identify small molecule that activate the aryl hydrocarbon receptor (AhR) signaling pathway - cell viability counter screen (AID 743086).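 Also: HepG2 liver cells carrying the AhR DRE luciferase reporter; series mostly up to about 70 µM; nearly all actives have a fitted effect of over 45% in size.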 A digest of the protocol:
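Cytotoxicity counter screen: CellTiter-Fluor signal (30 min, 37 C) in 4000 HepG2 cells/well carrying the DRE-luciferase reporter, following 24 h compound exposure at 37 C.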

Assay [11] addresses Peroxisome proliferator-activated receptor gamma (Homo sapiens) (UniProt P37231). Briefly: qHTS assay to identify small molecule antagonists of the peroxisome proliferator-activated receptor gamma (PPARg) signaling pathway (AID 743191; calls by dose curve; also: series mostly up to about 63 µM; nearly all actives have a fitted effect of over 30% in size). An outline of the steps: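 Beta-lactamase reporter under UAS control in HEK293H PPARg-bla cells; compound treatment 17 h at 37C. Read-out: fluorescence intensity after 1 h room-temperature incubation with LiveBLAzer B/G FRET substrate.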

The nature of assay [12]: qHTS assay to identify small molecule antagonists of the peroxisome proliferator-activated receptor gamma (PPARg) signaling pathway - cell viability counter screen (AID 743194). Also: nearly all actives have a fitted effect of over 55% in size. A digest of the protocol:
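Viability was measured as CellTiter-Glo luminescence in GeneBLAzer PPARg UAS-bla HEK293H cells. These cells had been exposed 17 h at 37 C to compounds together with rosiglitazone at 50 nM final, with the beta-lactamase readout taken in the same wells.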

The nature of assay [13]: qHTS assay for small molecule agonists of the antioxidant response element (ARE) signaling pathway (AID 743202; active = well fitted activation curve with a large enough effect in the signal ratio in the repeat runs, not every such curve was filed as active; inconclusive = weak or mixed curves, or effect the other way; inactive = no such curve, though single readings can be large or run the other way; the % refers to the signal ratio). A digest of the protocol:
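Quantitative high-throughput format in HepG2 cells bearing an integrated ARE-beta-lactamase reporter. Compound exposure lasted 16 h at 37 C, and fluorescence was read 2 h after adding LiveBLAzer B/G substrate at room temperature.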

Assay [14] is described as follows: qHTS assay for small molecule activators of the heat shock response signaling pathway - cell viability counter screen (AID 743209). Also: nearly all actives have a fitted effect of over 50% in size. A digest of the protocol: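 Readout: CellTiter-Glo luminescence, 30 min at room temperature. System: HSE-bla HeLa cells, 1500/well, plated overnight. Treatment: compounds in DMSO, 5 h at 37 C.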
Assay [15] can be described thus: qHTS assay for small molecule activators of the heat shock response signaling pathway (AID 743210; active = well fitted activation curve with a large enough effect in the signal ratio in the repeat runs, with a control signal flat, not every such curve was filed as active; inconclusive = weak or mixed curves; the % refers to the signal ratio;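 also: HeLa cells with beta-lactamase reporter driven by heat shock elements; series mostly up to about 63 µM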). A digest of the protocol:
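HeLa HSE-bla cells, overnight plating; cpd in DMSO 5 h, 37 C; LiveBLAzer B/G FRET substrate 2.5 h RT; fluorescence intensity read.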

The nature of assay [16]: qHTS assay to identify small molecule agonists of the peroxisome proliferator-activated receptor delta (PPARd) signaling pathway - cell viability counter screen (AID 743211). Also: nearly all actives have a fitted effect of over 55% in size. An outline of the steps: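 qHTS cell viability: PPARd-bla HEK293H; 17 h cpd, 37C; CellTiter-Glo, luminescence at 30 min RT.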
Assay [17] deals with Estrogen receptor (Homo sapiens) (UniProt P03372). As to the kind of experiment: qHTS assay to identify small molecule antagonists of the estrogen receptor alpha (ER-alpha) signaling pathway (AID 743069; active = well fitted curve in the direction sought with a large enough effect in the signal ratio in the repeat runs, not every such curve was filed as active; inconclusive = weak or mixed curves, or effect the other way; inactive = no such curve, though single readings can be large or run the other way; the % refers to the signal ratio). An outline of the steps: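 ER-alpha-UAS-bla GripTite HEK293 line; 2% charcoal-stripped FBS overnight; plated, 4 hr 37C/5% CO2; cpd in DMSO + 17beta-estradiol, 18 hr 37C; LiveBLAzer B/G FRET substrate 2 hr RT; fluorescence intensity.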

Assay [18] can be described thus: qHTS assay for small molecule agonists of the antioxidant response element (ARE) signaling pathway - cell viability counter screen (AID 743203; calls by dose curve; also: nearly all actives have a fitted effect of over 55% in size). An outline of the steps: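 Following 16 hrs of compound treatment at 37C, HepG2 cells with an ARE-controlled beta-lactamase gene were lysed with CellTiter-Glo. Luminescence was read after 30 min at room temperature.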
Assay [19] addresses Peroxisome proliferator-activated receptor gamma (Homo sapiens) (UniProt P37231). Briefly: qHTS assay to identify small molecule agonists of the peroxisome proliferator-activated receptor gamma (PPARg) signaling pathway (AID 743094; active = well fitted activation curve with a large enough effect in the signal ratio in the repeat runs, not every such curve was filed as active; inconclusive = weak or mixed curves, or effect the other way; inactive = no such curve, though single readings can be large or run the other way; the % refers to the signal ratio). A digest of the protocol: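 Compounds dissolved in DMSO were added to PPARg UAS-bla HEK293H cells for 17 h at 37C, and reporter expression was quantified by fluorescence intensity after 1 h with LiveBLAzer B/G FRET substrate.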

Chain of Peroxisome proliferator-activated receptor gamma (Homo sapiens) (P37231 whole entry, looked up): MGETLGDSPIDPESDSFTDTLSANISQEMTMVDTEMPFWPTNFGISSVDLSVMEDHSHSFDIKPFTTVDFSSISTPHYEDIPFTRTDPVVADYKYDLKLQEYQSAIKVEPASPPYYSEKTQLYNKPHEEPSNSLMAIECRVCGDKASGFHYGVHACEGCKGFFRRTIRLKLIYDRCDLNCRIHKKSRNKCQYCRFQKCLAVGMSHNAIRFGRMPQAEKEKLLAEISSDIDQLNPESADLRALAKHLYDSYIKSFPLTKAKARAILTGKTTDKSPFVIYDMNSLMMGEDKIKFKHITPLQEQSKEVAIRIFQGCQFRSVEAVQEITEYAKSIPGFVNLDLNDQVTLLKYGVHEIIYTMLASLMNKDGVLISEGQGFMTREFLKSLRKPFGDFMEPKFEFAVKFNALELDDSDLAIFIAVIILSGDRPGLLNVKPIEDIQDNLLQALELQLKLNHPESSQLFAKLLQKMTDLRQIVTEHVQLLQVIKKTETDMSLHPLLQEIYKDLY
Chain of Aryl hydrocarbon receptor (Homo sapiens) (P35869 whole entry, looked up): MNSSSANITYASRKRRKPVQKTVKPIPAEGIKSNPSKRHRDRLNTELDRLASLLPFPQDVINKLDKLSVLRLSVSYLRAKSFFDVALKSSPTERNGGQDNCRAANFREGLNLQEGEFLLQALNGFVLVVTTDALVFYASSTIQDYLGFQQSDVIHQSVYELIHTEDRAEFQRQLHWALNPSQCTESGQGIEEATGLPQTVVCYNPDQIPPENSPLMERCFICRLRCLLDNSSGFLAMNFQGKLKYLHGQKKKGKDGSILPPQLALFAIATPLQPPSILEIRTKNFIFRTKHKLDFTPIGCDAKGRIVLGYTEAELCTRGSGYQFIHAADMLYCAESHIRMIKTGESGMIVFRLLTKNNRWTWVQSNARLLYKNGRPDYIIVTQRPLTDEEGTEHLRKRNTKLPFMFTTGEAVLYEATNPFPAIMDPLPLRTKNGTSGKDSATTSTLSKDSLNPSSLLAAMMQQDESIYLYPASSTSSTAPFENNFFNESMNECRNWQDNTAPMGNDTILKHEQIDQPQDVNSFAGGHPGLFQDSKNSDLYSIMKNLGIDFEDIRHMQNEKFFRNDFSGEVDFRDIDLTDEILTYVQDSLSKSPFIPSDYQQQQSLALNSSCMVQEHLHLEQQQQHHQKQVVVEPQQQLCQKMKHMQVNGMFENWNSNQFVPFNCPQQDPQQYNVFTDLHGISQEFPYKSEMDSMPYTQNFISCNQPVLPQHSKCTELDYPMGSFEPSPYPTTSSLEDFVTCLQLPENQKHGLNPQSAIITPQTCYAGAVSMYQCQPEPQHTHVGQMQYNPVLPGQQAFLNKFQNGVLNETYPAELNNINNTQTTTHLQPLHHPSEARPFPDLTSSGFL
Chain of Estrogen receptor (Homo sapiens) (P03372 whole entry, looked up): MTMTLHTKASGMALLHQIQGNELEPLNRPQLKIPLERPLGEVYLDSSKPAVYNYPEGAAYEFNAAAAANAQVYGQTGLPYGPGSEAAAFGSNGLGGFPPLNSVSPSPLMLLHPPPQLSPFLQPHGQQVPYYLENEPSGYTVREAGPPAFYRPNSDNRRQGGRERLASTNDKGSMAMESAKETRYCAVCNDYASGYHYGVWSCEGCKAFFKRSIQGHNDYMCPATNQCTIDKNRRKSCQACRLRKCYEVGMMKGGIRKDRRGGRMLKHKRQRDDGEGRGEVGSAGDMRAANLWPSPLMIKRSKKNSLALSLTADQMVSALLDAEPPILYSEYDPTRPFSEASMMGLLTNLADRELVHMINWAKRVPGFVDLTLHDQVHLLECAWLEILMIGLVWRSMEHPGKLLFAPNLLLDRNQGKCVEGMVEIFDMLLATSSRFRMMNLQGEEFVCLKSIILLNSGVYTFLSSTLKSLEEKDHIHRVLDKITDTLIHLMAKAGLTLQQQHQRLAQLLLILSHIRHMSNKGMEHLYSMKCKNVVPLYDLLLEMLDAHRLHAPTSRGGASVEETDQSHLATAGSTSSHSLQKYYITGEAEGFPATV
Chain of Aromatase (Homo sapiens) (P11511 whole entry, looked up): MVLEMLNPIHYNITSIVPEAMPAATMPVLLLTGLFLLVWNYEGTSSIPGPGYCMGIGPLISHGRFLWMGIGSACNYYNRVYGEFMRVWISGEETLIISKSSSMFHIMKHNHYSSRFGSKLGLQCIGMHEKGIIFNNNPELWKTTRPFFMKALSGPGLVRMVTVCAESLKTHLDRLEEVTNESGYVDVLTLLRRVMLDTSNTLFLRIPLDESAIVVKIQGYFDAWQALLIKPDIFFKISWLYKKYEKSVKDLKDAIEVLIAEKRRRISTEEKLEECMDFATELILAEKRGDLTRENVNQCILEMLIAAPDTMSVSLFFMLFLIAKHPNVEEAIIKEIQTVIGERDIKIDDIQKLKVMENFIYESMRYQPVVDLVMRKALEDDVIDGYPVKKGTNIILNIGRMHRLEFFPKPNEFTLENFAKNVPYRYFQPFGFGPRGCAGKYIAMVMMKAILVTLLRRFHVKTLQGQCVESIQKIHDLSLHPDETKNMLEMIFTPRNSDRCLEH

Turning to `Nc1ccn([C@@H]2O[C@H](CO)[C@@H](O)[C@@H]2O)c(=O)n1`, the Potency was 0.077 µM (active) in [1] and 24.3 µM (active) in [5]. The call (in [2]; in [7]; in the assay with Aromatase (Homo sapiens); in assay [12]; in [14]; in assay [15]) was inactive. The result in assay [16] was inactive. For the same compound, the Potency result in assay [3], in assay [4], in [6], in assay [8], in assay [9] and in assay [10] was “inactive” throughout. Besides, the Potency result in assay [11] and in assay [13] was “inactive” in each case.

Turning to `CC1=NN(c2cccc(S(=O)(=O)O)c2)C(=O)C1`, the Potency result in [1], in assay [17], in [3], in assay [4], in assay [5] and in [6] was “inactive” throughout. Also, the Potency entry in assay [8], in [10] and in assay [11] was “inactive” in each case. For the same compound, the outcome (in assay [2]; in [7]; in the assay with Aromatase (Homo sapiens); in [12]; in assay [18]; in [14]) was inactive. Moreover, the outcome in [15] and in [16] was inactive.

On to `CCCCCCC1CCC(=O)O1` (configuration not stated), for which the Potency entry in assay [1], in assay [17], in [3], in [4], in [5] and in assay [6] was “inactive” in each case. Besides, the Potency entry in assay [8], in [10], in assay [19] and in assay [13] was “inactive” each time. In addition, the compound was classed as inactive (in assay [2]; in assay [7]; with Aromatase (Homo sapiens); in assay [12]; in assay [18]; in [14]). Moreover, the outcome in assay [15] and in assay [16] was inactive.

Consider `CC/C=C\CCOC(C)OCC` (configuration not stated), for which the Potency entry in assay [1], in assay [17], in assay [3], in [5], in [6] and in [8] was “inactive” each time. For the same compound, the Potency entry in assay [9], in [10] and in assay [11] was “inactive” throughout. Besides, the result (in assay [2]; in assay [7]; with Aromatase (Homo sapiens); in assay [12]; in assay [14]; in assay [15]) was inactive. In addition, the result in [16] was inactive.

On to `CC(C)(C)OC(=O)c1cccc(N)c1`, for which the Potency result in [1], in [17], in assay [3], in assay [8], in assay [10] and in assay [11] was “inactive” in each case. Besides, in assay [13], the Potency entry is “inactive”. Moreover, the compound was classed as inactive (in assay [2]; in assay [7]; in the assay with Aromatase (Homo sapiens); in assay [12]; in assay [18]; in [14]). Further, the result in assay [15] and in assay [16] was inactive. The Potency in assay [4] was 56.4 µM [inconclusive] (active); in assay [5] it was 31.4 µM (active).

As for `CCC(C)(CCCC(C)C)OC(C)=O` (configuration not stated), the Potency entry in [1], in assay [17], in [3], in assay [4], in assay [5] and in assay [6] was “inactive” throughout. Moreover, the Potency result in assay [8], in [9], in assay [10], in [11] and in assay [13] was “inactive” each time. The compound was classed as inactive (in [2]; in [7]; with Aromatase (Homo sapiens); in assay [12]; in assay [18]; in assay [14]). Moreover, in [16], the compound was classed as inactive.

Regarding `CCCCOCCOC(=O)COc1cc(Cl)c(Cl)cc1Cl`, the Potency result in assay [1], in assay [17], in assay [3], in [4], in assay [5] and in [6] was “inactive” throughout. Further, the Potency result in assay [8], in assay [9] and in [10] was “inactive” throughout. The compound was classed as inactive (in [2]; in assay [7]; in the assay with Aromatase (Homo sapiens); in assay [12]; in assay [18]; in assay [14]). For the same compound, the compound was called inactive in [15] and in [16].

Take `COc1cc(C(=O)NCc2ccc(OCCN(C)C)cc2)cc(OC)c1OC`: the Potency entry in assay [1], in assay [17], in [4], in assay [5], in [8] and in assay [9] was “inactive” throughout. Moreover, the Potency entry in [10], in assay [19] and in [11] was “inactive” each time. Besides, the compound was classed as inactive (in assay [2]; in [7]; with Aromatase (Homo sapiens); in assay [12]; in assay [18]; in assay [14]). For the same compound, the result in assay [15] and in assay [16] was inactive.
